According to PubChem BioAssay AID504329 (Southern Research Specialized Biocontainment Screening …, 2011):
The campaign covered roughly 340,000 compounds. About 1,000 (0.29%) were called active. Not all results are given here. Measured potencies and affinities stand elsewhere. Unmarked numbers belong to inactive results. No stated cut-off is given here; in the data, inconclusive means inhibition above about 27% without an active follow-up result; inactive means below that.

assay: H1N1 influenza NS1A inhibitors, functional cell based assay (AID 504329); settings: percent inhibition, at 12.5 µM, stronger effect = higher value

| SMILES | inhibition |
| --- | --- |
| Cc1ccc([N+](=O)[O-])cc1S(=O)(=O)Nc1ccc(OCC(=O)N2CCOCC2)cc1 | -6.07% |
| COC(=O)c1ccccc1S(=O)(=O)NC(=O)c1ccccc1 | -2.87% |
| CCOC(=O)C1CCN(CCC(=O)Nc2ccc(Br)cc2)CC1 | -10.6% |
| CC(Sc1nnc2ccccn12)C(N)=O (configuration not stated) | 7.97% |
| Cc1ccc(S(=O)(=O)Nc2ccccc2C(=O)N2CCCCC2)cc1 | -16.7% |
| COc1ccc(C(=O)Nc2cccc(C)n2)cc1S(=O)(=O)N1CCCc2ccccc21 | 8.43% |
| CC(C)(C)OC(=O)N1C[C@H](O)C[C@H]1C(=O)OCC(=O)c1ccc([N+](=O)[O-])cc1 | 9.24% |
| CN(CC(=O)Nc1ccc(Cl)c(S(=O)(=O)N2CCOCC2)c1)C(=O)c1cccs1 | -3.85% |
| Cc1cnc(C)c(N2CCN(Cc3cn(C)nc3-c3cccc(Cl)c3)CC2)n1 | -9.06% |
| COC(=O)C(C(=O)OC)[C@@H]1C=C[C@H](C[N+](=O)[O-])N(C(C)=O)C1 | -12.3% |
| CCCOc1ccc(CNC(=O)C2CCN(c3nnc(N4CCCC4=O)s3)CC2)cc1 | -2.57% |
| Cc1ccccc1NC(=O)c1c(Cl)nc(C)c(Cl)c1C | -3.05% |
| O=C(NCc1ccncc1)C1CCC(=O)N(CCc2ccc(Cl)cc2)C1 (configuration not stated) | -3.67% |
| Cc1ccc(C(=O)N/N=C\c2cc3c(cc2Br)OCO3)cn1 | -7.88% |
| O=C(CNC(=O)c1ccncc1)N/N=C/c1cc(Br)ccc1O | 2.02% |
| O=C(NCC1CCCO1)C(=O)N/N=C/c1ccc(O)c(Cl)c1 (configuration not stated) | 11.2% |
| O=C(N/N=C/c1cc([N+](=O)[O-])ccc1O)c1ccncc1 | -34.5% |
| Cc1ccc(/C=N/NC(=O)C(c2ccncc2)N2CCOCC2)cc1 (configuration not stated) | 3.83% |
| O=C(NCC1CCCO1)C(=O)N/N=C/c1cccc(Cl)c1 (configuration not stated) | 1.01% |
| COc1ccc(Br)cc1/C=N/NC(=O)C(c1ccncc1)N1CCOCC1 (configuration not stated) | 2.7% |
| COc1ccc(C(=O)N/N=C/c2cc(Br)ccc2O)cc1OC | -6.16% |

| SMILES | inhibition |
| --- | --- |
| COC(=O)c1ccc(N2CCN(C)CC2)c(NC(=O)COc2cccc(C)c2)c1 | 8.25% |
| CC12CCC(=O)N1C(C(=O)Nc1ccccc1N1CCOCC1)CS2 (configuration not stated) | 1.95% |
| O=C(CCCC(=O)Nc1ccc(Br)cc1)N/N=C/c1ccccc1 | -7.56% |
| CNC(=S)NN=C(C)CCCC(C)=NNC(=S)NC | -24.1% |
| O=C1c2cccc([N+](=O)[O-])c2C(=O)N1C1CCCCC1 | -11.8% |
| CN1CCN(C(=O)CNC(=O)C23CC4CC(CC(C4)C2)C3)CC1 | -0.78% |
| O=C(N/N=C/c1cccnc1)c1cccc(Cl)c1 | -19.1% |
| O=C(N/N=C/c1coc2ccc(Cl)cc2c1=O)c1ccncc1 | 2.11% |
| O=C(N/N=C/c1ccc(Cl)cc1Cl)c1ccncc1 | -7.47% |
| O=C(N/N=C/c1cc(Cl)ccc1O)c1ccc(Br)cc1 | -2.86% |
| COc1ccc(/C=C(\NC(=O)c2ccco2)C(=O)N2CCOCC2)cc1 | 10.3% |
| CCN(CC)Cc1cc(C(C)(C)C)cc(N2CCOCC2)c1O | 3.29% |
| CCc1cc(=O)[nH]c(SCCc2ccccc2)n1 | 1.92% |
| O=C(NC1CCCC1)C1CCCN1C(=O)Nc1ccccc1 (configuration not stated) | 7.61% |
| CCOc1cccc(-c2c(C(=O)N/N=C(\C)c3ccncc3)nnn2-c2nonc2N)c1 | 0.12% |
| CCOc1cccc(-c2c(C(=O)N/N=C(\C)c3cccnc3)nnn2-c2nonc2N)c1 | -0.26% |
| N=C1c2ccccc2CN1NC(=O)c1ccc(Br)o1 | -1.62% |
| Cc1ccc(Nc2c([N+](=O)[O-])ccc3nonc23)c(C)c1 | 24.2% |
| O=[N+]([O-])c1cccc(Nc2c([N+](=O)[O-])ccc3nonc23)c1 | 11.8% |
| COc1ccccc1CNC(=O)CSC1=NCCS1 | -11.3% |
| CSc1ccccc1OCc1cc(C(=O)NCCN2CCCC(O)C2)no1 (configuration not stated) | 14.2% |

| SMILES | inhibition |
| --- | --- |
| CC(NC(=O)COC(=O)C12CC3CC(CC(Br)(C3)C1)C2)c1ccccc1 (configuration not stated) | 4.11% |
| CCOc1ccc2ccccc2c1/C=N/NC(=O)c1ccncc1 | -4.1% |
| O=C(N/N=C\c1c(O)ccc2ccccc12)c1ccc(O)cc1 | 3.55% |
| Cc1ccc(C(=O)N/N=C/c2c(O)ccc3ccccc23)cn1 | -7.55% |
| O=C(NN=Cc1c(O)ccc2ccccc12)c1ccc2c(c1)OCO2 | 3.47% |
| O=C(N/N=C\c1c(O)ccc2ccccc12)c1cncc(Br)c1 | -2.66% |
| O=C(N/N=C/c1c(O)ccc2ccccc12)c1ccc(Br)o1 | -3.25% |
| O=C(N/N=C/c1cccc2ccccc12)c1cccnc1 | -1.84% |
| O=C(N/N=C/c1c(O)ccc2ccccc12)c1cccc(C(F)(F)F)c1 | 5.26% |
| COc1ccc(-c2nnnn2-c2ccc(F)cc2F)cc1 | -3.82% |
| COP(=O)(OC)C1(O)C(=O)Nc2ccc(Br)cc21 (configuration not stated) | -4.97% |
| Nc1c(C(=O)NCc2ccc3c(c2)OCO3)nnn1Cc1ccc(Br)cc1 | 1.55% |
| N#CC(Cc1ccccc1)(Cc1ccccc1)C(=O)NN | -3.45% |
| COC1CCCCC1NS(=O)(=O)c1ccccc1 (configuration not stated) | 1.39% |
| CC(=O)NC(c1ccc(C(C)C)cc1)c1ccc2cccnc2c1O (configuration not stated) | -6.08% |
| COc1ccc(C(NC(C)=O)c2ccc3cccnc3c2O)c(OC)c1 (configuration not stated) | 20.8% |
| CC(C)C(=O)NC(c1ccco1)c1ccc2cccnc2c1O (configuration not stated) | 23.1% |
| CCCCC(=O)NC(c1cccc([N+](=O)[O-])c1)c1ccc2cccnc2c1O (configuration not stated) | 17.2% |
| CC(C)C(=O)NC(c1cccc([N+](=O)[O-])c1)c1ccc2cccnc2c1O (configuration not stated) | 17.9% |
| CC(=O)NC(c1ccc2ccccc2c1)c1ccc2cccnc2c1O (configuration not stated) | 23.8% |
